Results as given in the supplement of paper PMC10849652.
About 7,900 targets were measured; listed, in parts, are those with a hit and a random draw of the rest. About 0.6% of all pairs of compound and target were hits.

What follows are targets tested with CC(C)C1=C2N=C(C=C(N2N=C1)NCC3=CC=CC=C3)NCCCCCCN (assay: log2 fold change, soluble protein after heating vs DMSO (PISA); higher = thermal stabilisation; K562 cells, 10 uM, 30 min; active = over 0.2 and 3.5 SD of the protein, either way, in both replicates (recomputed)).
In short: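 K562 cells (2×10^6 cells/mL) were treated with 10 μM compound for 30 min, and aliquots were heated for 3 min over 48°C-58°C. Pooled aliquots were extracted in PBS with 0.5% NP-40 at 4°C, and the supernatant after 21,000xg for 90 min was measured by TMTpro 16plex LC-MS/MS with channel sums equalised. Reported thermal stability, relative to control samples and from duplicates, is a log2 fold change.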

Sequence of UniProt P28340 (P28340 whole entry, looked up): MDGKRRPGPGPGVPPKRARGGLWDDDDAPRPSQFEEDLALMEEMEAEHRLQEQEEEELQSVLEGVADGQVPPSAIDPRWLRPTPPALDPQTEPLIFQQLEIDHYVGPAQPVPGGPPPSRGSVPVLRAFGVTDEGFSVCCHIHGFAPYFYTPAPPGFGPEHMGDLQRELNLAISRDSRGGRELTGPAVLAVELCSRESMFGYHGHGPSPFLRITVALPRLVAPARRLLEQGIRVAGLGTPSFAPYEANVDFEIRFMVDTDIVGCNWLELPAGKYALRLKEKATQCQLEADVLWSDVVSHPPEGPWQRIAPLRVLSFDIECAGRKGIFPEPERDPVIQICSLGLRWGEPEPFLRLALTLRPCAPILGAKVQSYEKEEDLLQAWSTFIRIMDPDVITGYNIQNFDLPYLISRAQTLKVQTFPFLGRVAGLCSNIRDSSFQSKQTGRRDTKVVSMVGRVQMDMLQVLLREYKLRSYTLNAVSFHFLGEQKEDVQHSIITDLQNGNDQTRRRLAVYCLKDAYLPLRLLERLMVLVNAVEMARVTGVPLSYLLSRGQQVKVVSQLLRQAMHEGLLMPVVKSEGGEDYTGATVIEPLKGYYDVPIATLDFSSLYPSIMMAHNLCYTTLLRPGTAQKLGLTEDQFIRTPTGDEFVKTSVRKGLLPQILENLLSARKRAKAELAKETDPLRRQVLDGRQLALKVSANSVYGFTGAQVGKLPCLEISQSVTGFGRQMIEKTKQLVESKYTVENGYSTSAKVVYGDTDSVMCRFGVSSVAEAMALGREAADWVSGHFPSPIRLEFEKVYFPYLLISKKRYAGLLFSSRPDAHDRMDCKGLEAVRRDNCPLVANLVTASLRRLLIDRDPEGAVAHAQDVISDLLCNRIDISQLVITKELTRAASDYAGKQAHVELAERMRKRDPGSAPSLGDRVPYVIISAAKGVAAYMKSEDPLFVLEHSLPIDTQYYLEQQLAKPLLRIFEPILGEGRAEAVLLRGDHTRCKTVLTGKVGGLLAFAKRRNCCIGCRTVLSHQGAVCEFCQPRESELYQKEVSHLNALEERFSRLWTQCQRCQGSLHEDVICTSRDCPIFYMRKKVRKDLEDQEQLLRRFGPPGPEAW
Sequence of UniProt O43242 (O43242 whole entry, looked up): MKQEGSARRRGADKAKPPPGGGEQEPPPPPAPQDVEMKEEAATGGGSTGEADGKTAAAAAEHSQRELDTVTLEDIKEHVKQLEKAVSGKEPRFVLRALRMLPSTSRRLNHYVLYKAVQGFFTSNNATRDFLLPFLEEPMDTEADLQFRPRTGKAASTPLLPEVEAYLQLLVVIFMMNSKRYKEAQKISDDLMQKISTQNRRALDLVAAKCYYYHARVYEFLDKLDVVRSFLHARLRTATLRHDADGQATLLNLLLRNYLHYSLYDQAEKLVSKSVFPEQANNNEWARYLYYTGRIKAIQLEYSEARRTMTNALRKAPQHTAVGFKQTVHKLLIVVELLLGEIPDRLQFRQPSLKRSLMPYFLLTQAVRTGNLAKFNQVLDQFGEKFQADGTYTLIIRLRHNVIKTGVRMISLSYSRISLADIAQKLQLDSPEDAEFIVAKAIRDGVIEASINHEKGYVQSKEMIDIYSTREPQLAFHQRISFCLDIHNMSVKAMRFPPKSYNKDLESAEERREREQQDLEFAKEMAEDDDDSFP
Sequence of UniProt Q7RTV0 (Q7RTV0 whole entry, looked up): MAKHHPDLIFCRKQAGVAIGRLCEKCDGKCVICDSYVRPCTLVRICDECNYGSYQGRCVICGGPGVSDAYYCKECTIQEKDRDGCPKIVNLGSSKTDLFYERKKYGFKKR
Sequence of UniProt Q9UHX1 (Q9UHX1 whole entry, looked up): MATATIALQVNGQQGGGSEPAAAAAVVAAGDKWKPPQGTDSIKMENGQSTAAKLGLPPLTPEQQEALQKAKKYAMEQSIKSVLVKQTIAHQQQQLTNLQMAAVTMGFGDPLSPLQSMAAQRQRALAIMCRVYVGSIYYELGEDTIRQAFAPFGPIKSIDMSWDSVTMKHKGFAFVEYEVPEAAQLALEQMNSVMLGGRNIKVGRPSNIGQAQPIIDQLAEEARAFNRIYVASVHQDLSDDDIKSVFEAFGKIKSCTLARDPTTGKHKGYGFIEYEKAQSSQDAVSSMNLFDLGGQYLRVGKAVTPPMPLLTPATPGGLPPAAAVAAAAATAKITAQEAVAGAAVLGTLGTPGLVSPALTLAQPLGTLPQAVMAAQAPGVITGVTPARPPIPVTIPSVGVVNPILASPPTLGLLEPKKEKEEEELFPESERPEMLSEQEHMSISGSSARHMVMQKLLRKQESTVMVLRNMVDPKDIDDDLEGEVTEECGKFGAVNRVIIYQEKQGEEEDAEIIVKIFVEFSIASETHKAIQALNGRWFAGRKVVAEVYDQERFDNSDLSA
Sequence of UniProt P42338 (P42338 whole entry, looked up): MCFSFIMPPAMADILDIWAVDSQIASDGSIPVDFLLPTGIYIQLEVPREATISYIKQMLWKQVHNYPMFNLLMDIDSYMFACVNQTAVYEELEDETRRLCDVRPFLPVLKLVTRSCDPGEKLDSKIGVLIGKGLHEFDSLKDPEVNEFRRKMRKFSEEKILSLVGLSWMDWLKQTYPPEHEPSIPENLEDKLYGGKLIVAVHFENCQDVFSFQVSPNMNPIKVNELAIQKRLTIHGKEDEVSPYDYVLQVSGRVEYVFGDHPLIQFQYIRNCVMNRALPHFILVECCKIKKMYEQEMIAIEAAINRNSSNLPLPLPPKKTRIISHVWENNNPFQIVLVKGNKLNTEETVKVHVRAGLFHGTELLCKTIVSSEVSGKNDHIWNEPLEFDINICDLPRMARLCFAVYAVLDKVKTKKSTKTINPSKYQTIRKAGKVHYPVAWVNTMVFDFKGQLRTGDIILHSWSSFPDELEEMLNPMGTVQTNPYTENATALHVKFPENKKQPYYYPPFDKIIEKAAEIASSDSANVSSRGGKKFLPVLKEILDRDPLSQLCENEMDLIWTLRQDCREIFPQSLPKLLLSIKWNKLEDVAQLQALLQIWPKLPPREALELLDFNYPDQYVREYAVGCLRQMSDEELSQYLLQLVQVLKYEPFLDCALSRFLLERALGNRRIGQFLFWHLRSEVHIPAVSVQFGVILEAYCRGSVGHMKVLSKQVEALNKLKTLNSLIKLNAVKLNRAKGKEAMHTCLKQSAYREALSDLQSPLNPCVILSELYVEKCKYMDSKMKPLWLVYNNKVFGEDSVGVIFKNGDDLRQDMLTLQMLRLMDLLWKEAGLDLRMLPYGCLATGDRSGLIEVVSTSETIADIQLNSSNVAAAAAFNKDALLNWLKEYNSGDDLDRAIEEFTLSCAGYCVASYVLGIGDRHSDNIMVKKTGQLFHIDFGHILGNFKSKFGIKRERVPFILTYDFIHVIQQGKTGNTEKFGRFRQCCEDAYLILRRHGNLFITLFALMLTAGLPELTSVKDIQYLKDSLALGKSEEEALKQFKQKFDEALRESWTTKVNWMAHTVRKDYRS
Sequence of UniProt P53609 (P53609 whole entry, looked up): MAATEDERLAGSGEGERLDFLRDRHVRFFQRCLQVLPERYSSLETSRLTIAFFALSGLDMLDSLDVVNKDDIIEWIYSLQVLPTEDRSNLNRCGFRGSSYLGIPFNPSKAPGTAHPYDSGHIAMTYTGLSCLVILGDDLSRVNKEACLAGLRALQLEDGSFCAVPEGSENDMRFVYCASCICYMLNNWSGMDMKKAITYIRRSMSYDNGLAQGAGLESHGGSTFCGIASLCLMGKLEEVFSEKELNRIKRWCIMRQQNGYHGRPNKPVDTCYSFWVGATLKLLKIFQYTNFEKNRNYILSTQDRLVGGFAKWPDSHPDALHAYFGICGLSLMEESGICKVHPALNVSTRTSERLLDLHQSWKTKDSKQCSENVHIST
Sequence of UniProt Q16401 (Q16401 whole entry, looked up): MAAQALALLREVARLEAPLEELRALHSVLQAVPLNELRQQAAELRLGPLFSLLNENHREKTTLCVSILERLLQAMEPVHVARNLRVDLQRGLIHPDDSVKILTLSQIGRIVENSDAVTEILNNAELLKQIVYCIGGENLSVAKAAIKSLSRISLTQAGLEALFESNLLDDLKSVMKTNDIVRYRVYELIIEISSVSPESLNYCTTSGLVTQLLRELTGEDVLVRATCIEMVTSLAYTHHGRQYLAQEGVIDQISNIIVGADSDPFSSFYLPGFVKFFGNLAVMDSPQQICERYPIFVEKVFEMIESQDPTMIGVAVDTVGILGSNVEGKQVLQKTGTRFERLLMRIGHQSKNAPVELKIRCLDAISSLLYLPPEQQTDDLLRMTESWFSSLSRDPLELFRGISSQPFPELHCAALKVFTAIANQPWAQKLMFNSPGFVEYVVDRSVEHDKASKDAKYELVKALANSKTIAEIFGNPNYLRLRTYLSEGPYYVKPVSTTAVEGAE
Sequence of UniProt O95394 (O95394 whole entry, looked up): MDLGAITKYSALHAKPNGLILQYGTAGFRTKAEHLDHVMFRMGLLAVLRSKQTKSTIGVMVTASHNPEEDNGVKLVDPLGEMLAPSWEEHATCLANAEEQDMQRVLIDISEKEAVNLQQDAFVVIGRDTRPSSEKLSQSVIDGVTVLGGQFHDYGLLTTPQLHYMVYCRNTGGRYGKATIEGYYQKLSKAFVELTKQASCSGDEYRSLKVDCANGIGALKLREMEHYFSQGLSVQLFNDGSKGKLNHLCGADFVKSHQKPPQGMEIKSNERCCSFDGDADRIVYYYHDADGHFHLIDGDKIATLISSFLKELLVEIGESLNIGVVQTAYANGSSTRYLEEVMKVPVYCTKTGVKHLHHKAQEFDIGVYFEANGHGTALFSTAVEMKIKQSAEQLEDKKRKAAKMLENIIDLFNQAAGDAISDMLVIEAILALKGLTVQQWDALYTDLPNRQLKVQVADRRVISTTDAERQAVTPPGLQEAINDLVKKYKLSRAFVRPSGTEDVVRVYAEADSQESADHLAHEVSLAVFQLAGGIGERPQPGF
Sequence of UniProt Q96A00 (Q96A00 whole entry, looked up): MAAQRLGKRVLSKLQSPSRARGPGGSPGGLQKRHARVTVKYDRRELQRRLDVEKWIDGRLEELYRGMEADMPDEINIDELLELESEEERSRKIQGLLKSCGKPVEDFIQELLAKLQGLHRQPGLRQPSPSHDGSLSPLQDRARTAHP

Target	log2 fold change
PHF5A (UniProt Q7RTV0)	0.242 (active)
PRKAR2A (UniProt P13861)	-0.002 (inactive)
PRUNE1 (UniProt Q86TP1)	-0.129 (inactive)
POMP (UniProt Q9Y244)	0.009 (inactive)
PPT2 isoform 3 (UniProt Q9UMR5)	-0.17 (inactive)
PIP4P1 isoform 2 (UniProt Q86T03)	-0.329 (active)
POLD1 (UniProt P28340)	-0.12 (inactive)
PGGT1B (UniProt P53609)	-0.019 (inactive)
PPP1R14A (UniProt Q96A00)	0.126 (inactive)
PRMT3 (UniProt O60678)	-0.189 (inactive)
PEX11B (UniProt O96011)	0.075 (inactive)
PCYT1A (UniProt P49585)	-0.163 (inactive)
PISD (UniProt Q9UG56)	0.001 (inactive)
PSMD5 (UniProt Q16401)	-0.106 (inactive)
PRPF40A (UniProt O75400)	-0.411 (active)
PDIK1L (UniProt Q8N165)	-0.139 (inactive)
PMPCA (UniProt Q10713)	0.097 (inactive)
PDCD2L (UniProt Q9BRP1)	0.078 (inactive)

Target	log2 fold change
PSMC6 (UniProt P62333)	0.077 (inactive)
PRKAB1 (UniProt Q9Y478)	-0.006 (inactive)
PDSS2 (UniProt Q86YH6)	-0.085 (inactive)
POLA1 (UniProt P09884)	-0.151 (inactive)
PGM3 isoform 4 (UniProt O95394)	-0.097 (inactive)
PSMD3 (UniProt O43242)	0.01 (inactive)
PARL (UniProt Q9H300)	-0.233 (active)
PEX13 (UniProt Q92968)	-0.201 (inactive)
PURA (UniProt Q00577)	0.129 (inactive)
PSMB4 (UniProt P28070)	0.065 (inactive)
PIK3CB (UniProt P42338)	-0.082 (inactive)
PPP2R5C isoform 4 (UniProt Q13362)	-0.02 (inactive)
PUF60 (UniProt Q9UHX1)	-0.235 (active)
PRKACA (UniProt P17612)	0.008 (inactive)
PRPSAP2 (UniProt O60256)	0.035 (inactive)
PHKA2 (UniProt P46019)	-0.143 (inactive)
PTPN12 (UniProt Q05209)	-0.101 (inactive)
RAB11FIP1 (UniProt Q6WKZ4)	-0.118 (inactive)
